# MITF TRPM1 HTS – MITF TRPM1 promoter activation in melanoma cells | SK-MEL-5 TRPM1-promoter luciferase, 24 h; % of positive control, neutral wells = 0 | activation, % at 12.5 µM | 300,000 tested, 0.75% active | AID 588334;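 active means mean activation of at least 80% with every replicate also reaching 80%; inconclusive means mean reaches 80% but some replicate falls short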;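 further: 0% = neutral control wells and 100% = parthenolide positive control wells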
# PHOSPHO1 inh – blocks human PHOSPHO1 phosphatase activity; recombinant PHOSPHO1, absorbance phosphatase assay; Q8TCT1; inhibition, % at 13.3 µM; AID 1565; 290,000 tested, 1.1% active; in the data active means inhibition above about 60%
# Target sequence (Q8TCT1 whole entry, looked up): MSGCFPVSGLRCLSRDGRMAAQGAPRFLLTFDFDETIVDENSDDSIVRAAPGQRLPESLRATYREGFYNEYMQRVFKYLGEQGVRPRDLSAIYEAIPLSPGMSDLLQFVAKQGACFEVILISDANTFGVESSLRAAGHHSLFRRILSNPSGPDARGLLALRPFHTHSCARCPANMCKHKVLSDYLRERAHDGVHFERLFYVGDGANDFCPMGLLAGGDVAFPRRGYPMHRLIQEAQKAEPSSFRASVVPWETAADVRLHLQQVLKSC
# Wnt bcat act – activates Wnt/beta-catenin signaling in a reporter cell assay | 300,000 tested, 1.2% active | activation, % at 9.35 µM | activator, plate reader; in the data active means activation above about 30%, passing the limit was not always enough; inconclusive means no clear call, values can overlap the other calls;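 further: 0% = neutral control wells and 100% = positive control wells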
# A3A deaminase – blocks human APOBEC3A ssDNA deamination; recombinant A3A, FAM/TAMRA ssDNA deamination fluorescence; inhibition, % at 20 µM; 330,000 tested, 0.41% active;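 active means at least 40% inhibition at 20 µM here, with at most 30% in a related deaminase screen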;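 further: plate controls were A3A with DMSO for no effect and wells lacking A3A enzyme for full effect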
# Target sequence (P31941 whole entry, looked up): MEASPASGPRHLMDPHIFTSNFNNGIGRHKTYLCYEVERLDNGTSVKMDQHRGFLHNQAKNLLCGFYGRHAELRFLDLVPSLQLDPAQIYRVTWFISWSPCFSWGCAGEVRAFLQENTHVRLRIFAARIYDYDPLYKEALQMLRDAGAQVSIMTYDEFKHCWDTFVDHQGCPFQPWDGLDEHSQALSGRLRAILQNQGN
# APOBEC3G inh – APOBEC3G (human) deaminase inhibition. Q9HC16. recombinant A3G, ssDNA deamination FAM/TAMRA fluorescence. inhibition, % at 20 µM. 330,000 tested, 0.28% active. AID 493012;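 active means inhibition of at least 40% at 20 µM, with no more than 30% in the related APOBEC3A deaminase screen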;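 further: plate controls were DMSO wells with A3G for no effect and wells lacking A3G enzyme for full effect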
# esBAF inh – SWI/SNF esBAF complex inhibition | 350,000 tested, 2% active | AID 602393 | mouse ES cells, Bmi1-luciferase knock-in reporter, 24 h; 100% = twice the neutral-well signal | reporter increase, % at 12.5 µM; in the data active means activation above about 40%; inconclusive means no clear call, values can overlap the other calls;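 further: 0% = median of the plate's neutral control wells and 100% = double that signal; a rise in the Bmi1 reporter signal indicates esBAF inhibition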
# An asterisk follows results filed as active; ? = inconclusive; / = no result given. An excerpt weighted towards active compounds, which were near 3.6% of everything screened.
SMILES,MITF TRPM1 HTS,PHOSPHO1 inh,Wnt bcat act,A3A deaminase,APOBEC3G inh,esBAF inh
COc1ccc(S(=O)(=O)Nc2ccc3c(c2)CC(=O)N([C@H](C)CO)C[C@H](C)[C@@H](CN(C)C(=O)Nc2ccc(C(F)(F)F)cc2)O3)cc1,/,/,/,/,/,1.6
CC(=O)N1[C@H](CO)[C@H](c2ccc(C3=CCCC3)cc2)[C@H]1CNC(=O)CN(C)C,/,/,/,/,/,-1.1
CCN1[C@@H]2Cn3c(ccc(-c4ccccc4F)c3=O)[C@H]1[C@@H](C(=O)NCc1ccc(F)cc1)[C@@H]2CO,/,/,/,/,/,3.0
Cc1nnc(NC(=O)C2COc3ccccc3O2)s1 (stereo not given),/,-30.5,/,-1.0,-2.4,46.2*
Cn1cnnc1SCc1ccc(-c2ccc(Br)cc2)o1,21.0,84.6*,/,-5.7,-3.5,27.8
COc1ccc(S(=O)(=O)N2CC[C@H]3[C@H](CO)Nc4ccc(-c5ccccc5F)cc4[C@H]32)cc1,/,/,/,/,/,1.2
Cc1cc(/C=C(\C#N)C(=O)NCC2CCCO2)c(C)n1-c1ccc(Cl)cc1 (stereo not given),?,11.3,/,0.0,-4.3,87.6*
C[C@H]1CN([C@@H](C)CO)C(=O)c2cc(NS(=O)(=O)c3ccccc3)ccc2O[C@@H]1CN(C)CC1CC1,/,/,/,/,/,1.3
CCc1cc(/C(Cc2ccc3ccccc3n2)=N\O)c(O)cc1O,-7.6,23.8,-5.7,-0.3,0.1,50.1*
COc1ccc(CC(=O)N/N=C/c2cccs2)cc1OC,-3.3,14.0,-3.3,2.6,-4.6,3.1
CCC(=O)N1CC[C@@H]2[C@H]1c1cc(-c3ccc(OC)cc3)ccc1N[C@@H]2CO,/,/,/,/,/,4.5
c1ccc(CSc2nnc(NC3CCCCC3)s2)cc1,/,/,42.2*,/,/,/
C[C@H](CO)N1C[C@H](C)[C@@H](CN(C)S(=O)(=O)c2ccc(F)cc2)OCCCC[C@H](C)Oc2ccc(NS(=O)(=O)c3ccc(Cl)cc3)cc2C1=O,/,/,/,/,/,-4.9
C[C@@H]1CN([C@H](C)CO)C(=O)Cc2cc(NC(=O)NC3CCCCC3)ccc2O[C@H]1CN(C)C,/,/,/,/,/,-2.4
Cc1ccccc1NC(=O)Nc1ccc2c(c1)CCC2,74.7,26.3,-1.0,-0.9,-5.2,72.2*
Clc1ccc(-n2nnc(-c3ncc[nH]3)n2)cc1Cl,?,/,4.7,4.5,-3.3,61.9*
O=C(Nc1cccc(O)c1)c1cccc(S(=O)(=O)N2CCCCCC2)c1,31.5,10.3,6.8,-5.1,-5.2,53.4*
Clc1ccccc1OCc1nnc(-c2ccccc2)o1,88.2*,-10.9,?,-5.5,-14.1,/
COc1ccc(S(=O)(=O)Nc2cccc3c2O[C@@H](CN(C)S(=O)(=O)c2c(C)noc2C)[C@H](C)CN([C@H](C)CO)C3=O)cc1,/,/,/,/,/,1.5
CCCCOc1ccc(Cc2n[nH]c(=S)n2N)cc1,9.5,78.9*,/,-0.4,-0.7,2.3
CC(Oc1ccc([N+](=O)[O-])cc1)C(=O)NCCCN1CCOCC1 (stereo not given),9.5,65.8*,2.4,0.4,2.9,-8.7
O=C(CN1CCOCC1)N1CC[C@@H]2[C@@H](CO)Nc3ccc(Br)cc3[C@@H]21,/,/,/,/,/,-0.5
CC1=NOC(=O)/C1=C\c1ccc(-c2ccc(Br)cc2)o1,-79.9,4.1,-4.6,/,/,/
COc1ccncc1-c1ccc(C2=CC(=O)CC(C)(C)C2=O)cc1,/,/,1.0,/,/,65.2*
COc1ccc(-c2cc3cc4c(cc3cn2)OCO4)cc1,21.8,/,36.7*,-3.8,-3.9,-31.8
SMILES,MITF TRPM1 HTS,PHOSPHO1 inh,Wnt bcat act,A3A deaminase,APOBEC3G inh,esBAF inh
COc1ccccc1OCc1cc(C(=O)N2CCCC(OCc3cccnc3)C2)no1 (stereo not given),60.6,22.6,20.2,-0.3,0.0,/
C[C@@H]1CN([C@@H](C)CO)C(=O)c2cc(Br)cnc2O[C@H]1CN(C)CC1CCOCC1,/,/,/,/,/,-3.0
Cc1[nH]c2ccccc2c1NC(=O)CN1CCN(Cc2ccc3c(c2)OCO3)CC1,/,97.1*,/,/,/,/
CCOC(=O)C1(Cc2cccc(Cl)c2)CCCN(C(=O)c2cc(C)[nH]n2)C1 (stereo not given),-6.4,13.0,-0.6,-3.3,-5.3,-0.2
Cc1ccc(S(=O)(=O)N(C)C[C@@H]2OCCCC[C@@H](C)Oc3ccc(NC(=O)Cc4ccccc4)cc3C(=O)N([C@H](C)CO)C[C@@H]2C)cc1,/,/,/,/,/,7.6
COc1ccc(/C=N\Nc2ccccn2)c(OC)c1,/,3.1,13.9,-6.3,-6.0,52.1*
CC(=O)/C(N=Nc1ccc(C(=O)O)cc1)=C(\C)O,-12.3,-0.5,-1.2,2.4,22.1,/
Cc1ccc(C(=O)NC(C)c2ccc(-n3ccnc3)cc2)cc1 (stereo not given),-1.3,20.0,-1.7,-1.1,-1.1,0.2
COc1ccc(-c2noc(C3CCCN(C(=O)c4ccccc4)C3)n2)cc1 (stereo not given),51.3,33.4,0.5,-1.5,-10.4,42.2*
Cc1ccc(Nc2nc3ccccc3o2)cc1F,12.2,1.9,30.8*,-1.7,-5.6,14.1
c1ccc(Cc2nnc(-c3ccccc3)o2)cc1,/,12.2,56.2*,-0.8,-4.0,49.4*
O=[N+]([O-])c1cccc(-c2nc(-c3ccccc3)no2)c1,21.7,38.7,/,-1.4,2.5,73.4*
O=C(NC(=O)c1ccc(Cl)cc1)Nc1ccc(-c2cnco2)cc1,/,-15.8,/,0.1,-8.6,/
O=C(c1ccc2c3c(cccc13)CC2)C1CCCN(Cc2ccncc2)C1 (stereo not given),-12.1,12.9,-6.2,-0.4,-6.1,1.7
O=C(Nc1ccc2c(c1)CCC2)c1c(F)cccc1Cl,88.4*,42.4,16.9,8.1,2.5,/
Cn1nnc(NC(=O)C(c2ccccc2)c2ccccc2)n1,-9.9,18.8,39.6*,-1.6,-2.9,-1.9
Cc1ccc(OCC(=O)Nc2ccc(F)cc2)c([N+](=O)[O-])n1,104.0*,43.8,12.1,2.2,-6.1,/
CCOCC(=O)Nc1cc(C(=O)Nc2ccccc2)ccc1Cl,27.0,28.4,11.4,-0.8,-0.5,50.7*
CNc1nc(-c2ccc(Cl)cc2)cs1,?,39.4,/,-6.7,-2.6,51.5*
COc1ccc(C(C)=O)cc1CSc1ccccn1,/,-27.6,4.0,-2.6,-4.1,8.2
Cc1ccnc(NC(=O)CNC(=O)c2sc3ccccc3c2Cl)c1,85.1*,/,12.0,-3.8,-11.5,52.1*
Cc1ccc(N2CC(C(=O)Nc3ccc4c(c3)OCCO4)CC2=O)cc1C (stereo not given),1.1,-21.0,-4.3,-3.9,-9.2,-7.0
CO[C@@H]1CN(C)C(=O)c2cc(NC(=O)c3ccc(-c4ccccc4)cc3)ccc2OC[C@@H](C)NC[C@@H]1C,/,/,/,/,/,-6.2
CC(=O)c1ccc(N2CCN(C(=O)CCCn3c(=S)[nH]c4cc5c(cc4c3=O)OCO5)CC2)cc1,/,63.2*,/,-0.4,-4.7,-10.4
C[C@@H]1CN([C@@H](C)CO)C(=O)c2cccc(NC(=O)C3CCOCC3)c2O[C@@H]1CN(C)C(=O)Nc1ccc(C(F)(F)F)cc1,/,/,/,/,/,-3.2
Cn1cccc1/C=C1\CCC/C(=C\c2cccn2C)C1=O,/,27.9,70.8*,-12.9,-27.5,81.3*
C[C@H](CO)N1C[C@H](C)[C@H](CN(C)Cc2ccc(C(=O)O)cc2)Oc2ncc(C3=CCCCC3)cc2C1=O,/,/,/,/,/,-0.9
C=CCNc1sc(C(=O)c2ccc(Br)s2)c(N)c1C#N,/,81.6*,1.8,0.3,-2.7,-3.5
